Measurements reported in the supplement of paper PMC12819154, “High-throughput peptide-centric local stability assay extends protein–ligand identification to membrane proteins, tissues and bacteria” (Nature Structural & Molecular Biology, 2025).

Compound: Nc1ncnc2c1ncn2[C@@H]1O[C@H](COP(=O)(O)OP(=O)(O)OP(=O)(O)O)[C@@H](O)[C@H]1O [adenosine 5'-triphosphate]
Assay: log2 fold change of tryptic peptide abundance, ligand vs vehicle (limited proteolysis) (log2 ratio); higher = more trypsin-susceptible (destabilized)
Conditions: ligand concentration: 5 mM; sample: E. coli desalted lysate; replicate design: treated before aliquoting
Protocol: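 HT-PELSA: desalted E. coli K-12 BW25113 lysate (with 12 mM MgCl2) incubated with 5 mM ATP (pH 7) or water for 30 min at 25 C, then a 4 min trypsin pulse at 22 C. Peptides were quantified by DIA-MS (4 replicates). Value is the peptide log2 fold change (treated/control); negative = stabilized. Scale: negative = ligand-stabilized region.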
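Also: lysate desalted by size exclusion to strip endogenous ATP, peptide intensities built from DIA-NN precursor signals, and peptides missing any value discarded before comparison.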

UniProt P75863, sequence (P75863 whole entry): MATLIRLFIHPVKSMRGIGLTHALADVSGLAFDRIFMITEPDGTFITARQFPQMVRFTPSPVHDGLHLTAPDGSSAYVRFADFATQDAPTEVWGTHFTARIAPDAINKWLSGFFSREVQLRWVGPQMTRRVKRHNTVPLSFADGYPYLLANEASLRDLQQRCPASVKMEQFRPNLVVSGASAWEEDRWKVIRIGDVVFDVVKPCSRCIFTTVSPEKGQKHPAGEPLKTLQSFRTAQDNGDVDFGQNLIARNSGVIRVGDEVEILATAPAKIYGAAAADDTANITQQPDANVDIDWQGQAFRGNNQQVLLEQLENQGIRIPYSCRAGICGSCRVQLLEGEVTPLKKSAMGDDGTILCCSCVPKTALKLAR
UniProt P77306, sequence (P77306 whole entry): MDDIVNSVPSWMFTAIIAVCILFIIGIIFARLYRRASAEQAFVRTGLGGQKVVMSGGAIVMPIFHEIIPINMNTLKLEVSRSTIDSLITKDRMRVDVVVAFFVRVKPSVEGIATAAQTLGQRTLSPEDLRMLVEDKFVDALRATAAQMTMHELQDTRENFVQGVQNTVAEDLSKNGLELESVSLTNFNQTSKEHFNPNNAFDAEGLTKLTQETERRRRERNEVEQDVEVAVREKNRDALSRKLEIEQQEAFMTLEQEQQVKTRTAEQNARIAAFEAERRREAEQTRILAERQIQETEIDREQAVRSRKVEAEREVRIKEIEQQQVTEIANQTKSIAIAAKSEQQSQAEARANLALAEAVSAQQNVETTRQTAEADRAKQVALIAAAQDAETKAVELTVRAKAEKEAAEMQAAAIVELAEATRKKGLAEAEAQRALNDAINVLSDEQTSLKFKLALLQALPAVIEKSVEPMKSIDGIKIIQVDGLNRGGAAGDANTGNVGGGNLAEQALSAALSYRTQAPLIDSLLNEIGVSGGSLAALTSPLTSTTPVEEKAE
UniProt P28904, sequence (P28904 whole entry): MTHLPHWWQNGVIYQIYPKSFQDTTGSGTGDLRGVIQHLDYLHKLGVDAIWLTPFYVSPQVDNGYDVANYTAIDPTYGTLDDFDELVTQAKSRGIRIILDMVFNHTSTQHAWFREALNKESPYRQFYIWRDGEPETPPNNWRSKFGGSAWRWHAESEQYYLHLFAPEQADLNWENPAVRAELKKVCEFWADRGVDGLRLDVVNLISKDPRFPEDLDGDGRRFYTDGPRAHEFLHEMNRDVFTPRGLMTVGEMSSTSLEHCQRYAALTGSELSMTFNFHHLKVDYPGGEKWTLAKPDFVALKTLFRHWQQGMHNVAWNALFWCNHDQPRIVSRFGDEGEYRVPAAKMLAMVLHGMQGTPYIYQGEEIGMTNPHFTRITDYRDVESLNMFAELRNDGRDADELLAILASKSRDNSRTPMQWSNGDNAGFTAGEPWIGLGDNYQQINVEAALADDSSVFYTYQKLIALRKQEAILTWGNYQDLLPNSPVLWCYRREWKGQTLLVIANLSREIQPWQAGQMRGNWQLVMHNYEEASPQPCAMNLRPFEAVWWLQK
UniProt P25437, sequence (P25437 whole entry): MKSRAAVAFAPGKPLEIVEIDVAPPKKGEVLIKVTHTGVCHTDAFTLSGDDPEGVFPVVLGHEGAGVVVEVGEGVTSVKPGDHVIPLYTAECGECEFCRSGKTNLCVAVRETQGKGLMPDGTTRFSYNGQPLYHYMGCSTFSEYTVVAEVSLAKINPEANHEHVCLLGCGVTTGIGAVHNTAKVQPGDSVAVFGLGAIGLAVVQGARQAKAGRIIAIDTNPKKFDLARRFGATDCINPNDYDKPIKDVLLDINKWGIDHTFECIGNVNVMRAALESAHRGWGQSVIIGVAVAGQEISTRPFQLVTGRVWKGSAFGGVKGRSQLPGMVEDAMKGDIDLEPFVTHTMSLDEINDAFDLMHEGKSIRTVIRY
UniProt P37595, sequence (P37595 whole entry): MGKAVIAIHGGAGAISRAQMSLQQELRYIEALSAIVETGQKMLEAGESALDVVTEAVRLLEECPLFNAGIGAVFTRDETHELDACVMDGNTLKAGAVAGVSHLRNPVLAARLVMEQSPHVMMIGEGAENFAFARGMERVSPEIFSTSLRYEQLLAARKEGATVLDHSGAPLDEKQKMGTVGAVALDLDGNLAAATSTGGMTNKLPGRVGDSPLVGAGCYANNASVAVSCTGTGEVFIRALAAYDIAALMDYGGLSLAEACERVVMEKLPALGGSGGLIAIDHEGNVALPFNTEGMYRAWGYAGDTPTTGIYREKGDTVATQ
UniProt P45395, sequence (P45395 whole entry): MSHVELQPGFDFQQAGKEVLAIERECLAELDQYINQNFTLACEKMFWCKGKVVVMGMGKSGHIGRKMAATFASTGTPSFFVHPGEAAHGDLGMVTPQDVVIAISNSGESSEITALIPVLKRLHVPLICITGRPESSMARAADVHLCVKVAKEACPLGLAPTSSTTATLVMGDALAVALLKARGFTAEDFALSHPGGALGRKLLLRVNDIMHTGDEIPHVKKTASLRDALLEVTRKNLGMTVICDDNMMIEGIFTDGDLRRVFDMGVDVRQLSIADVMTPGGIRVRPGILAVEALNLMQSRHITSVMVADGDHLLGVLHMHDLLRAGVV
UniProt P37313, sequence (P37313 whole entry): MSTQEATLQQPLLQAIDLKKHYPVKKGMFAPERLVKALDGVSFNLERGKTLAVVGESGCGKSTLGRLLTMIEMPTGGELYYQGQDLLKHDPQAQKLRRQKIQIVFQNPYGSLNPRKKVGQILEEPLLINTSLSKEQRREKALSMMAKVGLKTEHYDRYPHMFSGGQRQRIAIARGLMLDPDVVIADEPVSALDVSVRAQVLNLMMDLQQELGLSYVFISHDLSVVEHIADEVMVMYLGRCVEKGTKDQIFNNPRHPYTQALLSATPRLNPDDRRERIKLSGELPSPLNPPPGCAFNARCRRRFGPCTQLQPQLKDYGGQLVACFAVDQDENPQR
UniProt P34209, sequence (P34209 whole entry): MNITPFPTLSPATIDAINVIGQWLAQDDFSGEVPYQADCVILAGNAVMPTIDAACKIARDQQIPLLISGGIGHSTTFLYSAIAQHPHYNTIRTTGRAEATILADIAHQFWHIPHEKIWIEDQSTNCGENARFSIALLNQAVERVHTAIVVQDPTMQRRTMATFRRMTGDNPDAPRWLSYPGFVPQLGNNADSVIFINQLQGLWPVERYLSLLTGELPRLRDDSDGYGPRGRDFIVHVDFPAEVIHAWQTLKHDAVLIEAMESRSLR
UniProt P23874, sequence (P23874 whole entry): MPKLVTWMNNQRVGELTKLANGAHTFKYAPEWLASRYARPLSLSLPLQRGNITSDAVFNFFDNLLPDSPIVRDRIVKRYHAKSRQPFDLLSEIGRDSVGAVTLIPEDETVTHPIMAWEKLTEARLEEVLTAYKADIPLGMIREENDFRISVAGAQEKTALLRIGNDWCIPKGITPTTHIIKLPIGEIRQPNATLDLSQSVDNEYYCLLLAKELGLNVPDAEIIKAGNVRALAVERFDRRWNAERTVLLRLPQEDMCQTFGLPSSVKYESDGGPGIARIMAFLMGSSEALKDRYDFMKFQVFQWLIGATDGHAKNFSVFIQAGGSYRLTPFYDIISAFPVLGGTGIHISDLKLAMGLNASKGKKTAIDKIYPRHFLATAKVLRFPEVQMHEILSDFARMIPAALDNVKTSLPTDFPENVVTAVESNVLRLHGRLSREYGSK
UniProt P00914, sequence (P00914 whole entry): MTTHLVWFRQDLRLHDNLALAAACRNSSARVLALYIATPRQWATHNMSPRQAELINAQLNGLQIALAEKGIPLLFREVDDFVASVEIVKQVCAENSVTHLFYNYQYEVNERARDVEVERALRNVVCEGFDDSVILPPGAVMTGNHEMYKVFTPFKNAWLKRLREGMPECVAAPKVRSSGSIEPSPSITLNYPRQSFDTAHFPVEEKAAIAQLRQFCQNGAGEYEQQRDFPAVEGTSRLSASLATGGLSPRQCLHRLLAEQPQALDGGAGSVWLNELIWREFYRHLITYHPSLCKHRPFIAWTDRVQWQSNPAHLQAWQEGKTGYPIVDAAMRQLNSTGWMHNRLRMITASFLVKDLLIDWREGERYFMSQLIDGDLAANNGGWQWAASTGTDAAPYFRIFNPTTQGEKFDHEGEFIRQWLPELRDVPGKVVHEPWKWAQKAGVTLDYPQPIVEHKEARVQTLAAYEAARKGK

Target	log2 fold change
UniProt P00914 (peptide sequence: LSASLATGGLSPR, peptide start residue: 238)	-0.871
UniProt P45395 (peptide sequence: LHVPLICITGRPESSMAR, peptide start residue: 122)	1.09
UniProt P37595 (peptide sequence: AQMSLQQELR, peptide start residue: 18)	0.693
UniProt P25437 (peptide sequence: SQLPGMVEDAMK, peptide start residue: 321)	-0.846
UniProt P23874 (peptide sequence: ISVAGAQEK, peptide start residue: 149)	-4.86
UniProt P75863 (peptide sequence: WVGPQMTR, peptide start residue: 122)	-0.577
UniProt P37313 (peptide sequence: GTKDQIFNNPR, peptide start residue: 244)	1.01
UniProt P34209 (peptide sequence: MTGDNPDAPR, peptide start residue: 166)	-0.261
UniProt P28904 (peptide sequence: LDVVNLISKDPR, peptide start residue: 199)	-0.478
UniProt P77306 (peptide sequence: TLSPEDLR, peptide start residue: 123)	0.57
